According to PubChem BioAssay AID1159580 (chemical genetic matrix, 2015):
About 2,000 (36%) of roughly 5,500 compounds were called active. Roughly 18% stayed inconclusive and do not appear here. No stated cut-off is given here; in the data, active means normalized growth mostly below about 0.91 (no sharp cut-off); inconclusive means no clear call, values can overlap the other calls; inactive means mostly above about 0.92. The list shows a part of the results.

Assay: chemical genetic growth profiling, strain panel (AID 1159580);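 further: tested at 20 µM; growth read once vehicle control cultures reached saturation at 30 °C; 1 = growth at the plate median or of vehicle wells; lower values mean less growth of the strain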
Details: growth OD

Measured: normalized growth

NS(=O)(=O)c1ccc(-n2ncc3ccccc3c2=O)cc1
inactive: S. cerevisiae deletion strains, locus YAL013W, strain DEP1, active compounds read low 1.02 | S. cerevisiae deletion strains, locus YBR229C, strain ROT2, active compounds read low 1.01 | S. cerevisiae deletion strains, locus YCL061C, strain MRC1, active compounds read low 1.01 | S. cerevisiae deletion strains, locus YDL101C, strain DUN1, active compounds read low 1.04 | S. cerevisiae deletion strains, locus YDL134C, strain PPH21, active compounds read low 1.02 | S. cerevisiae deletion strains, locus YDR150W, strain NUM1, active compounds read low 0.989 | S. cerevisiae deletion strains, locus YEL061C, strain CIN8, active compounds read low 0.987 | S. cerevisiae deletion strains, locus YGR078C, strain PAC10, active compounds read low 1.02 | S. cerevisiae deletion strains, locus YHR030C, strain SLT2, active compounds read low 1.05 | S. cerevisiae deletion strains, locus YHR087W, strain rtc3, active compounds read low 1 | S. cerevisiae deletion strains, locus YJR043C, strain POL32, active compounds read low 1.01 | S. cerevisiae deletion strains, locus YJR075W, strain HOC1, active compounds read low 1.02 | S. cerevisiae deletion strains, locus YKL190W, strain CNB1, active compounds read low 1 | S. cerevisiae deletion strains, locus YLR039C, strain RIC1, active compounds read low 1.01 | S. cerevisiae deletion strains, locus YLR058C, strain SHM2 (second series), active compounds read low 0.994 | S. cerevisiae deletion strains, locus YLR085C, strain ARP6, active compounds read low 0.984 | S. cerevisiae deletion strains, locus YLR262C, strain YPT6, active compounds read low 1.06 | S. cerevisiae deletion strains, locus YML094W, strain GIM5, active compounds read low 0.986 | S. cerevisiae deletion strains, locus YMR219W, strain ESC1, active compounds read low 1 | S. cerevisiae deletion strains, locus YMR263W, strain SAP30, active compounds read low 1.01 | S. cerevisiae deletion strains, locus YMR307W, strain GAS1, active compounds read low 0.981 | S. cerevisiae deletion strains, locus YNL153C, strain GIM3, active compounds read low 0.996 | S. cerevisiae deletion strains, locus YNL298W, strain CLA4 (second series), active compounds read low 1.01 | S. cerevisiae deletion strains, locus YNL322C, strain KRE1, active compounds read low 1.01 | S. cerevisiae deletion strains, locus YNR030W, strain Alg12, active compounds read low 1.01 | S. cerevisiae deletion strains, locus YPL055C, strain LGE1, active compounds read low 1.02 | S. cerevisiae deletion strains, locus YPL241C, strain CIN2, active compounds read low 1.03 | S. cerevisiae deletion strains, locus YPR135W, strain CTF4, active compounds read low 1.06 | S. cerevisiae strains, strain wild type, active compounds read low 1.01
